Consider 93 compounds from PubChem BioAssay AID1851 (National Center for Advancing Translational Sciences (NCATS), 2009).

About 4,000 (25%) of roughly 16,000 compounds were called active. Not shown: some 26% with an inconclusive outcome. A selection follows. Unmarked numbers belong to inactive results. The call rests on the fitted dose curve; in most records, active means well fitted curve in the direction sought with a large enough effect; inconclusive means small, poorly fitted or top-dose-only effect, or effect the other way; inactive means no such curve, though single readings can be large or run the other way.
On the % scale 0 is the no-effect control and ±100 the full control effect.

In this assay the target is Cytochrome P450 2C9 (Homo sapiens) (UniProt P11712). The assay can be described thus: Cytochrome panel assay with activity outcomes. The following applies: recombinant CYP, pro-luciferin dealkylation, luminescence, p450-cyp2c9; series mostly up to 57.1 µM.
Chain of Cytochrome P450 2C9 (Homo sapiens) (P11712 whole entry, looked up): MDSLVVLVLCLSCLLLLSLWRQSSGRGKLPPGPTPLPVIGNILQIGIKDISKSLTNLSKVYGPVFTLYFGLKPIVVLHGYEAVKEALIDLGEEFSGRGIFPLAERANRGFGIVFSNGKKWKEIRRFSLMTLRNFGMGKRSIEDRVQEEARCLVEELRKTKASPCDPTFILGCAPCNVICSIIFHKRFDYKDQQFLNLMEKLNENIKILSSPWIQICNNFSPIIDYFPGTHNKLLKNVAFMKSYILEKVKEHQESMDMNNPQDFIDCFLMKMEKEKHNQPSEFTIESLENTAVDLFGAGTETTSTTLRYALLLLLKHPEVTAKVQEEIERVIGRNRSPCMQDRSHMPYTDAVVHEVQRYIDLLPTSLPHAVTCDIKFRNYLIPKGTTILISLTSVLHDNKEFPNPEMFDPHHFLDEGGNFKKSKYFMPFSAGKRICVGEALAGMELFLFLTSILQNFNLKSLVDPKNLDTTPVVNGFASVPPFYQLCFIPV
On to `c1cncc(CNCc2cccnc2)c1`, for which the activity, negative = inhibition was 16% [at 11.4 µM].

For the compound `Cc1ccc(NNS(=O)(=O)c2ccc(C)cc2)cc1`, the AC50 is 8.91 µM (active).

As to `CC(=O)NCCNc1ncnc2ccc(-c3ccccc3C)cc12`, the activity, negative = inhibition is -0.544% [at 2.29 µM].

As to `Cn1nc(-c2ccc(N3CCOCC3)c(NS(=O)(=O)c3ccc(Cl)cc3)c2)c2ccccc2c1=O`, the AC50 was 1 µM (active).

Take `COc1ccc(CCC(C)Nc2cccc(F)c2)cc1` (stereo not drawn): the AC50 is 12.6 µM (active).

Consider `O=C(c1ccccc1)c1cc(F)c(N2CCOCC2)cc1Cl`, for which the AC50 entry is “inactive”.

As to `CCOC(=O)c1ccc(NC(=O)CC2NCCNC2=O)cc1` (stereo not drawn), the AC50 result was “inactive”.

For the compound `CN(C)CCNC(=S)Nc1cccc(Cl)c1`, the AC50 entry is “inactive”.

On to `Fc1ccc(-c2cn3cc(C(F)(F)F)cc(Cl)c3n2)cc1`, for which the AC50 was 4.47 µM (active).

Regarding `O=C(c1cnccn1)N1CCC2(CCCN(c3ccccn3)C2)CC1`, the AC50 result is “inactive”.

Take `Cc1cnc(CNc2ccnc(-c3ccccc3Cl)n2)cn1`: the activity, negative = inhibition is 7.84% [at 2.29 µM].

Turning to `CCn1cc(-c2nnnn2-c2ccc(Cl)cc2)c(=O)c2ccccc21`, the AC50 result was “inactive”.

Regarding `CCCCCCCOC1(c2ccccc2)OC(=O)c2ccccc21` (stereo not drawn), the AC50 was 8.91 µM (active).

Turning to `Fc1ccc(Nc2ncnc3ccc(-c4ccoc4)cc23)cc1`, the activity, negative = inhibition was -12.3% [at 2.29 µM].

For `COc1ccc([N+](=O)[O-])cc1NC(=S)NC(NC(=O)Cc1ccc(OC)c(OC)c1)C(Cl)(Cl)Cl` (stereo not drawn), the AC50 was 1.26 µM (active).

In the case of `O=C(OCCNC(=O)c1ccc2ccccc2n1)c1ccc(F)cc1`, the concentration at half-maximal activity (AC50) was 10 µM (active).

For `COc1cccc(C(=O)N(C)c2nnc(-c3ccncc3)s2)c1`, the AC50 was 2 µM (active).

With `NCCSSCCN`, the AC50 entry is “inactive”.

Turning to `CC1=CC(=C2C(=O)c3ccccc3C2=O)C=C(C)N1Cc1ccco1`, the AC50 is 2.24 µM (active).

Consider `O=c1oc(-c2ccco2)nc2c1cnn2-c1ccccc1`, for which the AC50 was 12.6 µM (active).

For `O=C(Cc1ccccc1)Nc1nc2ccc(Cl)cc2c2nc(-c3ccco3)nn12`, the half-maximal activity concentration (AC50) was 3.16 µM (active).

As for `Cc1ccccc1N1C(=O)c2cc(S(N)(=O)=O)c(Cl)cc2N[C@H]1C`, the AC50 result was “inactive”.

For the compound `COc1cccc2c1C(=O)c1c(O)c3c(c(O)c1C2=O)C[C@](O)(C(=O)CO)C[C@H]3O[C@@H]1C[C@H](N)[C@H](O)[C@H](C)O1`, the AC50 entry was “inactive”.

Consider `C#CCCCC(=O)Nc1ccccc1`, for which the AC50 result was “inactive”.

On to `COc1ccc(OCCn2c(C)c(/C=N/n3cnnc3)c3ccccc32)cc1`, for which the concentration at half-maximal activity (AC50) was 0.316 µM (active).

Consider `O=C1N/C(=C\c2ccc(N3CCOCC3)c(F)c2)C(=O)N1Cc1ccccc1`, for which the AC50 result is “inactive”.

`O=C(CSc1ccc(Cl)cc1)Nc1ccc(N2CCN(C(=O)c3ccc(Cl)cc3)CC2)cc1`: the AC50 is 5.01 µM (active).

With `Cc1cnc(CNc2ncnc3ccc(-c4ccccc4C)cc23)cn1`, the activity, negative = inhibition was 0.0371% [at 2.29 µM].

On to `Cc1cc(/C=N\NC(=O)c2cccs2)c(C)n1-c1ccc2ncccc2c1`, for which the AC50 is 3.16 µM (active).

Regarding `O=C(C1CCN(S(=O)(=O)c2cccc3nsnc23)CC1)N1CCc2ccccc21`, the AC50 was 10 µM (active).

Consider `Cc1ccccc1-n1nc2c(c1NC(=O)c1ccc(S(=O)(=O)N(C)C)cc1)CSC2`, for which the AC50 was 2.82 µM (active).

Consider `N[C@H](CCC(=O)NCC(=O)O)C(=O)O`, for which the AC50 result is “inactive”.

Consider `Cc1ccsc1/C=N/Nc1nc(Cl)c(Cl)cc1Cl`, for which the AC50 result is “inactive”.

In the case of `Cc1ncc(CO)c(CO)c1O`, the activity, negative = inhibition was 7.59% [at 25.6 µM].

For `Cc1nn(CC(=O)NCCN2CCOCC2)c(C)c1[N+](=O)[O-]`, the AC50 result is “inactive”.

With `CCN(CC)CCn1c(=S)[nH]c2cc3c(cc2c1=O)OCO3`, the AC50 entry is “inactive”.

For the compound `Cc1onc(C(=O)/C=C/N(C)C)c1C(=O)Nc1nccs1`, the AC50 result was “inactive”.

Take `CC(C)NC(=O)N1CC2(CCN(C(=O)c3cc(C(F)(F)F)cc(C(F)(F)F)c3)CC2)C1`: the AC50 entry was “inactive”.

Consider `COCCNc1ncnc2ccc(-c3ccccc3OC)cc12`, for which the activity, negative = inhibition is 16.9% [at 2.29 µM].

For `COC(=O)CNC(=O)CN1C(=O)N(c2ccc(Cl)cc2)C(N(O)C(=O)Nc2ccc(Cl)cc2)C1(C)C` (stereo not drawn), the half-maximal activity concentration (AC50) was 14.1 µM (active).

Turning to `O=c1cc(CO)oc(CN2CCCC2)c1O`, the AC50 result was “inactive”.

With `CO[C@H]1C[C@@H](O[C@@H]2[C@H](C)[C@H](O[C@@H]3O[C@@H](C)C[C@@H](N(C)C)[C@@H]3O)[C@H](C)C[C@]3(CO3)C(=O)[C@H](C)[C@H](O)[C@H](C)[C@H](C)OC(=O)[C@@H]2C)O[C@@H](C)[C@H]1O`, the AC50 entry is “inactive”.

Regarding `CC[C@@H]1OC(=O)[C@H](C)[C@H](O[C@@H]2C[C@](C)(OC)[C@H](O)[C@H](C)O2)[C@H](C)[C@H](O[C@@H]2O[C@@H](C)C[C@@H](N(C)C)[C@@H]2O)[C@](C)(O)C[C@H](C)[C@@H]2N[C@H](COCCOC)O[C@H]([C@@H]2C)[C@]1(C)O`, the AC50 entry was “inactive”.

As to `Cc1noc(C)c1-c1ccc2ncnc(NCCN3CCOCC3)c2c1`, the activity, negative = inhibition was -1.53% [at 2.29 µM].

`CCCN(CCC)S(=O)(=O)c1ccc(C(=O)O)cc1`: the AC50 entry was “inactive”.

Turning to `O=C(O)c1c2c(c(O)c3c1CN(C1CCCCC1)CO3)OCN(C1CCCCC1)C2`, the activity, negative = inhibition is -1.96% [at 11.4 µM].

On to `Cc1nc2cccc([N+](=O)[O-])c2n1CCCN(C)C`, for which the activity, negative = inhibition was -4.5% [at 11.4 µM].

Regarding `COc1ccc(C(=O)NC(CO)c2nnc(SCc3ccc(Cl)c(Cl)c3)n2C)cc1` (stereo not drawn), the half-maximal activity concentration (AC50) was 14.1 µM (active).

Take `COc1ccc2nc(N)sc2c1`: the AC50 entry was “inactive”.

On to `CCC(C)NS(=O)(=O)c1ccc(OCC(=O)NCC2CCCO2)cc1` (stereo not drawn), for which the AC50 entry is “inactive”.

In the case of `Cc1cc(C)c(NC(=O)CSc2nnc(Cc3cccn3C)n2-c2ccc(F)cc2)c(C)c1`, the AC50 is 10 µM (active).

`COC(=O)c1ccc(C(=O)OC)c(NC(=S)N2CCN(c3ccccc3)CC2)c1`: the half-maximal activity concentration (AC50) was 6.31 µM (active).

For the compound `Cn1cccc1C(=O)N1CCC2(CC1)CN(c1ccccn1)C2`, the AC50 result is “inactive”.

As to `Cc1nn(-c2nc3ccccc3[nH]2)c(N)c1-c1ccc(Cl)cc1`, the AC50 is 3.98 µM (active).

For the compound `CC(=O)Oc1cc(C(C)C)c(OCCN(C)C)cc1C`, the AC50 entry is “inactive”.

For the compound `CO/N=C(\C(=O)N[C@@H]1C(=O)N2C(C(=O)[O-])=C(C[N+]3(C)CCCC3)CS[C@@H]12)c1csc(N)n1`, the AC50 result was “inactive”.

With `CN(Cc1ccco1)c1cc(-c2cccc(NS(C)(=O)=O)c2)ncn1`, the activity, negative = inhibition was -0.0487% [at 2.29 µM].

For `CC(C)OCCCNC(=O)C1CC(=O)N(C2CCCCCCC2)C1` (stereo not drawn), the AC50 entry is “inactive”.

With `c1cnc(N2CCN(Cc3ccc4c(c3)OCO4)CC2)nc1`, the AC50 result is “inactive”.

With `Cc1ccc(O)c(C(=O)c2cc(C#N)c(=O)n(-c3c(C)n(C)n(-c4ccccc4)c3=O)c2)c1`, the AC50 is 15.8 µM (active).

`NC(N)=NC(N)=Nc1ccccc1`: the AC50 entry was “inactive”.

With `O=C(Nc1ccc(S(=O)(=O)N2CCCCC2)cc1)c1ccc(CN2CCc3ccccc3C2)cc1`, the AC50 is 3.16 µM (active).

For `COc1ccc(-c2cc(C(F)(F)F)nc(NC3CCCC3)n2)cc1OC`, the half-maximal activity concentration (AC50) was 7.94 µM (active).

Turning to `O=C(c1ccc2c(c1)N(Cc1ccc(F)cc1)C(=O)CS2)N1CCOCC1`, the AC50 was 17.8 µM (active).

On to `CC1CN(C(=O)c2cc3c(s2)CCC3)CC(C)O1` (stereo not drawn), for which the AC50 entry is “inactive”.

`Cc1cc2c(=O)[nH]c(N)nc2nc1C`: the activity, negative = inhibition is 0.234% [at 11.4 µM].

In the case of `CC(=O)N(CC(O)CN(C(C)=O)c1c(I)c(C(=O)NC[C@@H](O)CO)c(I)c(C(=O)NC[C@@H](O)CO)c1I)c1c(I)c(C(=O)NC[C@@H](O)CO)c(I)c(C(=O)NC[C@@H](O)CO)c1I`, the AC50 entry was “inactive”.

Turning to `CCOc1ccc(C(=O)Nc2cnn(Cc3ccc(Cl)c(Cl)c3)c2)cc1`, the AC50 was 17.8 µM (active).

Consider `Cc1noc(C)c1C(=O)N1CCC2(CCCN(Cc3ccccc3)C2)CC1`, for which the AC50 result was “inactive”.

Take `CCN(CCO)C[C@H]1CCC[C@H]2CCCC[C@@H]21`: the activity, negative = inhibition was 1.06% [at 11.4 µM].

For the compound `O=c1c(-c2ccccc2)nc2cnc(N3CCOCC3)nc2n1CCc1ccccc1`, the AC50 is 7.94 µM (active).

Consider `c1cncc(-c2cc(NCc3cccs3)ncn2)c1`, for which the activity, negative = inhibition is -6.08% [at 2.29 µM].

For the compound `O=C(Nc1nnc(COc2ccc(Cl)cc2)s1)c1ccc([N+](=O)[O-])cc1`, the AC50 result was “inactive”.

As to `CO[C@H]1COC(=O)CCC[C@@H](C)[C@H](OC)COC(=O)[C@H]2CCCN2C(=O)C/C=C\[C@@H]1C`, the activity, negative = inhibition was 5.44% [at 11.4 µM].

On to `Clc1cccc(N/N=C/c2ccc(N3CCOCC3)cc2)c1`, for which the AC50 entry is “inactive”.

Regarding `Cc1ccccc1OC/C(O)=C(\C#N)c1nc2ccccc2[nH]1`, the AC50 result was “inactive”.

As for `CCOC(=O)N1CCN(S(=O)(=O)Cc2ccccc2)CC1`, the AC50 result was “inactive”.

For the compound `COc1cccc(Nc2ncc3nc(-c4cccs4)c(=O)n(Cc4cccs4)c3n2)c1`, the AC50 entry is “inactive”.

With `Cc1ccc(-c2nc(-c3nccc4ccccc34)oc2-c2ccccc2)cc1`, the activity, negative = inhibition is -0.601% [at 11.4 µM].

As for `CC(C)CN(CC#N)CC(C)C`, the activity, negative = inhibition was 4.39% [at 11.4 µM].

For `N=c1nc(N2CCCCC2)cc(N)n1O`, the AC50 result is “inactive”.

Turning to `O=C(c1cc(O)c(O)c([N+](=O)[O-])c1)c1ccccc1F`, the half-maximal activity concentration (AC50) was 1.26 µM (active).

As to `COC(=O)c1[nH]c2ccc(Br)cc2c1NC(=O)CN1CCN(C2CCCCC2)CC1`, the AC50 entry is “inactive”.

Consider `Cc1ccc(S(=O)(=O)N[C@@H]2COC(=O)C/C=C\[C@H](C)COC(=O)N[C@@H](C)C(=O)C/C=C\[C@H]2C)cc1`, for which the activity, negative = inhibition was 7.18% [at 11.4 µM].

Take `Cc1cc(C)c(C(N)=O)c(SCC(=O)c2ccc(Cl)cc2)n1`: the AC50 is 12.6 µM (active).

As to `COCCn1c(=O)c(-c2cn(C)c3ccccc23)nc2cnc(Oc3ccccc3)nc21`, the AC50 entry is “inactive”.

With `Nc1nc(N)c(N=Nc2ccc(C(=O)O)c(O)c2)c(N)n1`, the activity, negative = inhibition is -6.7% [at 11.4 µM].

Turning to `CCN(CC)CCc1nc(-c2ccccc2)no1`, the AC50 entry is “inactive”.

Consider `CCN(CC)CCOC(=O)C1(c2ccc([N+](=O)[O-])cc2)CCCC1`, for which the AC50 result was “inactive”.

As to `COc1ncc2nc(-c3cn(C)c4ccccc34)c(=O)n(Cc3ccc(F)cc3)c2n1`, the AC50 result is “inactive”.

Turning to `Cc1noc(C)c1-c1nc(Nc2ccccc2)c2ccccc2n1`, the activity, negative = inhibition was 2.16% [at 2.29 µM].

As to `Cc1ccccc1Cn1c(Cc2ccccc2)nc2ccccc21`, the AC50 is 5.01 µM (active).

Consider `Cc1c2c(nc3ccccc13)-c1cccc(=O)n1C2`, for which the AC50 entry is “inactive”.
